Here are results for 5 molecules from PubChem BioAssay.

Calls of active or inactive are those of the source. Unless noted, no rule for the calls is given here.

Assay [1] in a line: compounds binding Alexa647 anti-His antibody – biochemical, small-molecule microarray, 635 nm fluorescence, artefact control for SMM control protein annotation, primary screen (AID 1128).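 Also: score merges feature fluorescence with signal-to-noise for each printed compound spot.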 Conditions: higher = more signal.
Assay [2] relates to Human papillomavirus type 1a E7 protein (residues 1-88). Put plainly: HPV1a E7 small-molecule binders, primary screen, biochemical, small-molecule microarray, residues 1-88, 635 nm (AID 1129). Conditions: small-molecule microarray binding, fluorescence 635 nm; higher = more signal.
Assay [3] addresses Focal adhesion kinase 1 (Homo sapiens) (UniProt Q05397). Put plainly: PTK2 protein binding on printed compound slides – biochemical, small-molecule microarray, 635/667 nm fluorescence, BSA, DTT, primary screen (AID 1130).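 Also: composite of spot emission at 667 nm and signal to noise over triplicate slides.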 Conditions: 635 nm fluorescence, higher = more signal.
In assay [4] the test system is Fibrinogen (Alexa647-labelled). Put plainly: Alexa647-fibrinogen binding to printed small molecules – biochemical, small-molecule microarray, 635/667 nm fluorescence, artefact control for SMM control-protein annotation, profiling panel (AID 1131).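 Also: z-score merges 667 nm fluorescence with per-spot signal-to-noise over triplicate slides.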 Conditions: fibrinogen-A647 binding fluorescence, higher = more signal.
Assay [5] deals with Follistatin (Homo sapiens) (UniProt P19883). Put plainly: FST protein binding to printed compounds – biochemical, small-molecule microarray, 635/667 nm fluorescence, primary screen (AID 1132). Conditions: 635 nm fluorescence, higher = more signal.
Assay [6] deals with Fibroblast growth factor 2 (Homo sapiens) (UniProt P09038). As to the kind of experiment: basic fibroblast growth factor binding to printed compounds – biochemical, small-molecule microarray, 635/667 nm fluorescence, primary screen (AID 1133). Conditions: FGF2, fluorescence 635/667, higher = more signal.
A short description of assay [7]: JC-1 mitochondrial potential readout, lung cancer cells – cell-based, A549, JC-1 fluorescence, basal, 24 h, 100 nL, profiling panel (AID 1138).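 Also: A549 lung adenocarcinoma cells under basal conditions with no added stimulus; test concentration not given here.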 Conditions: higher = more signal.
For assay [8], the system named is Lefty1. Put plainly: Lefty1 protein binding to printed compounds – biochemical, small-molecule microarray, 635/667 nm fluorescence, primary screen (AID 1139). Conditions: fluorescence 635/667, higher = more signal.
The test system of assay [9] is wheat germ agglutinin (Triticum aestivum), Alexa647-labelled. As to the kind of experiment: Alexa647-WGA lectin binding to printed small molecules – biochemical, small-molecule microarray, 635/667 nm fluorescence, artefact control for SMM control-protein annotation, profiling panel (AID 1140).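 Also: score merges 667 nm feature emission with signal to noise over triplicate slides.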 Conditions: WGA-A647 binding, 635 nm fluorescence, higher = more signal.
For assay [10], the target named is Luciferin 4-monooxygenase (Photinus pyralis) (UniProt P08659). Put plainly: inhibition of purified Photinus pyralis luciferase – biochemical, luminescence, purified enzyme, 2006 set, primary screen (AID 1141).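 Also: cell-free assay with purified firefly luciferase at 100 ng per well in PBS; test concentration not given here.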 Conditions: purified firefly luciferase, SteadyGlo luminescence, 30 min; higher = more signal, called active from +8 up or from −8 down.
The test system of assay [11] is Wnt5a (protein binding on small-molecule microarray). As to the kind of experiment: small molecules binding Wnt5a protein – biophysical, small-molecule microarray, 635/667 nm fluorescence, primary screen (AID 1142).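 Also: fluorescence read at 667 nm with signal to noise per printed feature.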 Conditions: 635 nm fluorescence, higher = more signal.
Assay [12] in a line: ATP-based viability of Huh7 replicon cells – cell-based, CellTiter-Glo luminescence, basal, 48 h, cytotoxicity control for HCV replication inhibitor project, primary screen (AID 1143).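 Also: Huh7 hepatoma cells carrying a hepatitis C replication reporter with no stimulus; test concentration not given here.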 Conditions: higher = more signal, called active from +8 up or from −8 down.
A short description of assay [13]: Pseudomonas biofilm growth suppression – PAO1 strain, BacTiter-Glo luminescence, LB-PBS, primary screen (AID 1144). Conditions: P. aeruginosa PAO1 biofilm, 12 h, higher = more signal.
Assay [14] can be described thus: basal CRE-LacZ reporter activity in PC12 – cell-based, unstimulated, primary screen (AID 1145). Conditions: no forskolin, luminescence, 4.5 h, higher = more signal, called active from +8 up or from −8 down.
A short description of assay [15]: forskolin-driven CRE-LacZ activity in PC12 – cell-based, CRE-LacZ reporter, forskolin-stimulated, primary screen (AID 1146).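 Also: PC12 cells with 6xCRE LacZ reporter stimulated by forskolin 10 µM; beta-galactosidase reporter signal reflecting CREB driven transcription.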 Conditions: luminescence, 4.5 h, higher = more signal, called active from +8 up or from −8 down.
Assay [16] concerns the target Streptavidin (Streptomyces avidinii) (UniProt P22629). As to the kind of experiment: compounds binding control protein streptavidin – biophysical, small-molecule microarray, 635/667 nm fluorescence, artefact control for SMM compound annotation, primary screen (AID 1147).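 Also: signal reflects streptavidin binding to arrayed compounds as a control protein.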 Conditions: higher = more signal.
The nature of assay [17]: probe aInhba binding on compound microarray – biochemical, small-molecule microarray, 635/667 nm fluorescence, primary screen (AID 1148).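 Also: score merges 667nm spot fluorescence with signal-to-noise for antibody binding to printed compounds.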 Conditions: higher = more signal.
Assay [18] has as its target Torsin-1A (Homo sapiens) (UniProt O14656). As to the kind of experiment: TOR1A wild-type binding on microarray – cell lysate, small-molecule microarray, lysate, 635/667 nm, primary screen (AID 1149). Conditions: COS7 hTOR1A-WT lysate, 635 nm fluorescence, higher = more signal.
For assay [19] the target is unchanged. As to the kind of experiment: torsin A mutant lysate binding on microarrays – cell lysate, small-molecule microarray, COS7 lysate, 635/667 nm fluorescence, primary screen (AID 1150).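 Also: score pools 667 nm emission and signal to noise measuring lysate protein binding.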 Conditions: COS7 hTOR1A mutant lysate, 635 nm fluorescence, higher = more signal.
For assay [20], the system named is Sonic hedgehog protein (Shh). As to the kind of experiment: Sonic hedgehog microarray binding compounds – biochemical, small-molecule microarray, 635/667 nm fluorescence, primary screen (AID 1151).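 Also: Shh protein binding to compounds spotted on small-molecule microarray slides; score combines spot fluorescence intensity with signal-to-noise across triplicate slides.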 Conditions: 635 nm fluorescence, higher = more signal.

Focal adhesion kinase 1 (Homo sapiens), sequence (Q05397 whole entry, looked up): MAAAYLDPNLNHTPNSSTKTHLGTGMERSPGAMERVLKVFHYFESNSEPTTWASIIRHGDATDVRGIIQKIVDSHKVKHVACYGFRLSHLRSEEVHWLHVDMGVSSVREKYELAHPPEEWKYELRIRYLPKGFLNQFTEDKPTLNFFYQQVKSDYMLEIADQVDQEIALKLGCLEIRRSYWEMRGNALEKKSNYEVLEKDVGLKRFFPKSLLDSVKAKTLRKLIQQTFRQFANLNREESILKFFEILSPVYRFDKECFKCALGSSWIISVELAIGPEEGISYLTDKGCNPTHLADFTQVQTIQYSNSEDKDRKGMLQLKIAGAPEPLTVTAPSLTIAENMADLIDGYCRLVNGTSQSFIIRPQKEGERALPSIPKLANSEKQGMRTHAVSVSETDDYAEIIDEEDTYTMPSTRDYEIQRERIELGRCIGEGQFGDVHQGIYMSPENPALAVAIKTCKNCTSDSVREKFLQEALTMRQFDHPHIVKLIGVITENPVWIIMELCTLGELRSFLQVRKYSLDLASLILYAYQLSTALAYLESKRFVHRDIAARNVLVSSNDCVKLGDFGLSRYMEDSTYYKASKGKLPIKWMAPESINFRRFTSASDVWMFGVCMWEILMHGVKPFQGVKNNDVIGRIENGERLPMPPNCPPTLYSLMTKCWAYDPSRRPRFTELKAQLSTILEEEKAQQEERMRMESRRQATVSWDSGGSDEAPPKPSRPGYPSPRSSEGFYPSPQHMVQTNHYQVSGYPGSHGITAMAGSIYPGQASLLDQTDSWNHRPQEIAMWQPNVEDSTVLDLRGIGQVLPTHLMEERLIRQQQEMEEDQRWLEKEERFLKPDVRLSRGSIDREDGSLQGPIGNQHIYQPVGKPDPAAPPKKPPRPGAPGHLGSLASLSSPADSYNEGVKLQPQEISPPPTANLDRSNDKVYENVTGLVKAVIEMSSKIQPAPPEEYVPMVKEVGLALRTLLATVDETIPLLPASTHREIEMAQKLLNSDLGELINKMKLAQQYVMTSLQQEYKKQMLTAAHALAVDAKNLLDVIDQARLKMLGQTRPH
Luciferin 4-monooxygenase (Photinus pyralis), sequence (P08659 whole entry, looked up): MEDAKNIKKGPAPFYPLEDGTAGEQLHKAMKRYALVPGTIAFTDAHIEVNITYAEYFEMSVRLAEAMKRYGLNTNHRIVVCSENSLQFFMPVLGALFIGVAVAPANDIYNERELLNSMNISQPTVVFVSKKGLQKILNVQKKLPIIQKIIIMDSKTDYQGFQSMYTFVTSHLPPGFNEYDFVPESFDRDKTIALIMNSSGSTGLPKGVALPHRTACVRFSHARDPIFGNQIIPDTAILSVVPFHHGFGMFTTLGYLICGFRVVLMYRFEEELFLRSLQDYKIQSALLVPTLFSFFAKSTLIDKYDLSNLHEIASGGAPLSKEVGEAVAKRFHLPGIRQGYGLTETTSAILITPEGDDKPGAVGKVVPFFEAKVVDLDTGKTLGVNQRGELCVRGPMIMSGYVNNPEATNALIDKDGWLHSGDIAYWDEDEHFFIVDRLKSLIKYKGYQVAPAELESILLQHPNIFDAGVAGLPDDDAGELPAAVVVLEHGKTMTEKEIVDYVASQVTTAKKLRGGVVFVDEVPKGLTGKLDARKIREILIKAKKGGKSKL
Torsin-1A (Homo sapiens), sequence (O14656 whole entry, looked up): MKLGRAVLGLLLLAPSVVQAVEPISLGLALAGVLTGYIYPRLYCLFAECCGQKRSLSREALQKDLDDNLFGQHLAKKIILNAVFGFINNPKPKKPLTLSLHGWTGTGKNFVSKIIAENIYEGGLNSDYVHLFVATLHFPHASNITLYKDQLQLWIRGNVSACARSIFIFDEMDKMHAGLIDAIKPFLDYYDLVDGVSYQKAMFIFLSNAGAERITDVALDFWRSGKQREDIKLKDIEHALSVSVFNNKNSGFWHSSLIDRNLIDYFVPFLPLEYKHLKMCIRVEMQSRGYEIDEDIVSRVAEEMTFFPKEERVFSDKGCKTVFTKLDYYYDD
Streptavidin (Streptomyces avidinii), sequence (P22629 whole entry, looked up): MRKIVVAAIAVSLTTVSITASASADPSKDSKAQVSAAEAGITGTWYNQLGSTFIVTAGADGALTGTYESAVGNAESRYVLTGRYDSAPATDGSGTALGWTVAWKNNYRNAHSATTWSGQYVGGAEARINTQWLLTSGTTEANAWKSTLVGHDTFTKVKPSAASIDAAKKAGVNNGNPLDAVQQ
Fibroblast growth factor 2 (Homo sapiens), sequence (P09038 whole entry, looked up): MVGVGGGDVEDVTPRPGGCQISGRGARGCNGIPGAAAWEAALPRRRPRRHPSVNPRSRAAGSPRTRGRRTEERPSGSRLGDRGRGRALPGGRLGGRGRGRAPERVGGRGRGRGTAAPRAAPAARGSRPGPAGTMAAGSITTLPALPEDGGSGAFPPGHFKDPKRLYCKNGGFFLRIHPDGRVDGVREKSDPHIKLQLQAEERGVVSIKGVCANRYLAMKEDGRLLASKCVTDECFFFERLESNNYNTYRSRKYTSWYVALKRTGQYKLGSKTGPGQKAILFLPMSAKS
Follistatin (Homo sapiens), sequence (P19883 whole entry, looked up): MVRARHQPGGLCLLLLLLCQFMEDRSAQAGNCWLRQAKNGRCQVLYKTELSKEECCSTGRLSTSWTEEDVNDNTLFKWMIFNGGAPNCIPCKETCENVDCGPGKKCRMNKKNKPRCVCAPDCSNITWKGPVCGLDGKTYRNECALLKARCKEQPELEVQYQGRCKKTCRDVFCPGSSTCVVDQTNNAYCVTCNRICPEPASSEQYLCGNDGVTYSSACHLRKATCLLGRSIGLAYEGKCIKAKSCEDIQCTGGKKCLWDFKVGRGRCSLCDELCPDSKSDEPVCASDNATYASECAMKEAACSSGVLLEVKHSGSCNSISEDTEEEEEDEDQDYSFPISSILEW

`C[N+](C)(C)CCCCCCNC(=O)[C@H]1C[C@H]2C(=O)NCC(=O)N2[C@H]1c1cccc(OCCO)c1`: the composite z-score in [1] is 3.03; in [2], 0.283; in assay [3] it was -0.27; in [4], 0.0104; in [5], 1.13; in assay [6], 1.63. For the same molecule, the composite z-score in assay [8] was 1.6; in assay [9], 0.273; in [11], -0.196; in [16], -0.518; in assay [17], -0.14; in [18] it was 1.1. Besides, the composite z-score in assay [19] stood at 0.781; in [20], 2.17. The z-score in assay [7] is -0.883; in assay [10], -0.0987 (inactive); in [12], -0.103 (inactive); in assay [13], 0.052 (inactive); in assay [14], -0.675 (inactive); in [15], -0.487 (inactive).
As to `COc1ccc(CCNC(=O)[C@@]2(C)c3ccccc3C(=O)N(Cc3cc(C(F)(F)F)cc(C(F)(F)F)c3)[C@H]2c2ccc(CO)cc2)cc1`, the composite z-score in [1] is 0.202; in assay [2], 1.07; in assay [3], 0.431; in [4], -0.0796; in assay [5] it was 1.19; in [6], 0.491. The composite z-score in [8] is 0.0292; in assay [9] it was 0.367; in assay [11], 0.024; in assay [16], -0.404; in assay [17], -0.102; in assay [18] it was 0.602. For the same molecule, the values for the composite z-score in assay [19] and in assay [20] were 1.52 and 0.198, respectively. Also, the z-score is 0.502 in assay [7]; -0.868 (inactive) in [10]; -5.45 (inactive) in assay [12]; 0.603 (inactive) in assay [13]; 1.18 (inactive) in assay [14]; -0.896 (inactive) in assay [15].
Regarding `C=CC[C@@]12N=C(c3ccc(OCCCO)cc3)O[C@@H]1c1ccccc1N(Cc1ccccc1)C2=O`, the composite z-score worked out at 2.52 in assay [1]; 1.17 in assay [2]; 0.986 in assay [3]; 0.8 in assay [4]; 1.55 in [5]; 1.44 in assay [6]. The composite z-score in assay [8] was 1.55; in [9], 1.04; in assay [11] it was 0.711; in [16], 0.25; in assay [17] it was 0.605; in assay [18], 1.19. For the same molecule, the composite z-score in assay [19] was found to be 0.909; in assay [20] it was 2.06. In addition, the z-score in assay [7] is -0.379; in [10], -2.6 (inactive); in assay [12], -4.31 (inactive); in assay [13], 0.519 (inactive); in [14], 1.1 (inactive); in assay [15] it was -1.66 (inactive).
Consider `COCCOC(=O)N1C(=O)[C@@]2(c3cc(C#Cc4ccc(OC)cc4)ccc31)[C@H](C(=O)N1CCCCCCC1)[C@H]1C(=O)O[C@H](c3ccccc3)[C@H](c3ccccc3)N1[C@@H]2c1ccccc1OCCO`, for which the composite z-score in assay [1] turned out to be 0.32; in assay [2], 1.21; in assay [3], 0.628; in assay [4] it was 0.495; in [5], 1.49; in assay [6], 1.54. Also, the composite z-score in [8] was 1.62; in assay [9] it was 0.614; in assay [11], 1.15; in [16], 1.53; in [17], 1.59; in [18], 1.43. Moreover, the figures for the composite z-score in [19] and in assay [20] were 1.18 and 1.9, respectively. The z-score is -0.864 in assay [7]; 0.197 (inactive) in assay [10]; -0.751 (inactive) in assay [12]; -1.4 (inactive) in assay [13]; -1.42 (inactive) in [14]; 0.323 (inactive) in assay [15].
`COCCOC(=O)N1C(=O)[C@@]2(c3cc(C#CC4(O)CCCCCC4)ccc31)[C@H](c1ccccc1OCCO)N1[C@H](c3ccccc3)[C@H](c3ccccc3)OC(=O)[C@H]1[C@@H]2C(=O)N1CCCCCCC1`: the composite z-score came out at 0.663 in assay [1]; 1.23 in assay [2]; 0.504 in [3]; 0.733 in [4]; 1.45 in assay [5]; 1.09 in assay [6]. In addition, the composite z-score amounted to 1.37 in assay [8]; 1.29 in assay [9]; 0.611 in [11]; 1.64 in assay [16]; 1.2 in [17]; 0.812 in assay [18]. Also, the results for the composite z-score in assay [19] and in assay [20] were 1.02 and 2.01, respectively. The z-score was -0.768 in assay [7]; 0.144 (inactive) in [10]; -4.01 (inactive) in assay [12]; -0.977 (inactive) in [13]; -1.01 (inactive) in assay [14]; 0.881 (inactive) in assay [15].
